Results as given in PubChem BioAssay (Tox21).
Records with an inconclusive call do not appear. Calls of active or inactive are those of the source. Unless noted, calls follow the shape of the dose curve; as a rule, active = well fitted curve in the direction sought with a large enough effect in the repeat runs; inconclusive = weak or mixed curves; inactive = no such curve, though single readings can be large; an effect the other way counts as inactive or inconclusive.

Tests used:
[1] = qHTS assay for small molecules that induce genotoxicity in human embryonic kidney cells expressing luciferase-tagged ATAD5 (AID 651632); also: nearly all actives have a fitted effect of over 15% in size
Procedure, shortened: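 Cells were seeded at 2,000 per well, dosed with compound, and incubated 16 hr at 37C in 5% CO2. Luciferase activity was then quantified after a 30 min room-temperature incubation with Amplite.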

[2] = qHTS assay for small molecules that induce genotoxicity in human embryonic kidney cells expressing luciferase-tagged ATAD5 - cell viability (AID 651634; calls by dose curve; also: nearly all actives have a fitted effect of over 25% in size)
Procedure, shortened: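 Cells (HEK293T, luciferase-tagged ATAD5) are seeded at 2,000 per well, dosed with compound or DMSO vehicle, and incubated 15.5 hr at 37C and 5% CO2. CellTiter-Fluor is added for 30 min before fluorescence is measured.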

[3] = qHTS assay to test for compound auto fluorescence at 590 nm (red) in HepG2 cells (AID 720674)
Procedure, shortened: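 Rose Bengal sodium served as the red fluorophore standard. HepG2 monolayers (overnight attachment, MEM with 10% FBS) were exposed to test compounds for 1 hr at 37 C and read at Ex 540/Em 590 nm.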

[4] = qHTS assay to test for compound auto fluorescence at 535 nm (green) in HepG2 cells (AID 720675)
[5] = qHTS assay to test for compound auto fluorescence at 460 nm (blue) in HEK293 cells (AID 720678)
Procedure, shortened: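 Blue-channel (Ex/Em 405/460 nm) intensity measured in HEK293 cultures after overnight compound exposure at 37C; signal expressed relative to triamterene. Cells plated 2,000 per well in 10% dialyzed FBS medium and allowed 4-5 hr to attach.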

[6] = qHTS assay to test for compound auto fluorescence at 590 nm (red) in HEK293 cells (AID 720679)
Procedure, shortened: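 Red-channel autofluorescence (Ex/Em 540/590 nm; Rose Bengal sodium reference) was measured after overnight 37C, 5% CO2 exposure of attached HEK293 cells, 2,000 per well in medium with 10% dialyzed FBS.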

[7] = qHTS assay to test for compound auto fluorescence at 460 nm (blue) in HEK293 cell free culture (AID 720681)
Procedure, shortened: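 Test compounds were pinned into cell-free culture medium (DMEM with 10% FBS) and fluorescence was read directly at Ex/Em 405/460 nm. Signals were expressed as fluorescence equivalents of triamterene, with DMSO vehicle as control.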

[8] = qHTS assay to test for compound auto fluorescence at 590 nm (red) in HEK293 cell free culture (AID 720683)
Procedure, shortened: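 Tox21 10K library compounds were pinned into cell-free DMEM with 10% FBS and fluorescence was read at excitation 540 nm. Activity is expressed as Rose Bengal sodium equivalency.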

[9] = qHTS assay to test for compound auto fluorescence at 590 nm (red) in HepG2 cell free culture (AID 720684)
Procedure, shortened: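 Readout: intrinsic compound fluorescence at 590 nm emission after 540 nm excitation, scaled to Rose Bengal sodium. Matrix was cell-free MEM with 10% FBS; DMSO vehicle wells served as control.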

[10] = qHTS assay to test for compound auto fluorescence at 535 nm (green) in HepG2 cell free culture (AID 720686)
[11] = qHTS assay to test for compound auto fluorescence at 460 nm (blue) in HepG2 cells (AID 720687)
Procedure, shortened: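 Cells (2,000/well in MEM with 10% FBS) attached overnight at 37 C, then were exposed to compound or DMSO for 1 hr at 37 C, 5% CO2. Fluorescence read at Ex/Em 405/460 nm, expressed as triamterene-equivalent signal.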

[12] = qHTS assay for small molecule agonists of the p53 signaling pathway - cell viability (AID 651633; calls by dose curve;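 also: p53RE-bla HCT reporter cells with a stable beta-lactamase p53 reporter; nearly all actives have a fitted effect of over 30% in size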)
Procedure, shortened: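 p53RE-bla cells, seeded at 4,000 per well and rested 5 h at 37 C/5% CO2, received compounds in DMSO for 16 h at 37 C. CellTiter-Glo was then added, and luminescence was read after 30 min at room temperature to gauge cytotoxicity.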

[13] = qHTS assay for small molecule disruptors of the mitochondrial membrane potential - cell viability (AID 720634; calls by dose curve;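 also: human HepG2 liver cancer cells; nearly all actives have a fitted effect of over 20% in size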)
Procedure, shortened: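 Cytotoxicity was measured by ATP quantitation in HepG2 wells that had first been treated with compound for 1 hr and stained with m-MPI dye; CellTiter-Glo incubation was 30 min at room temperature.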

[14] = qHTS assay for small molecule disruptors of the mitochondrial membrane potential (AID 720635); also: potency is read from the fitted curve at half-maximal effect
Procedure, shortened: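 HepG2 cells (2,000/well) attached overnight at 37C, then took compound for 1 hr at 37C, 5% CO2. Mito-MPS dye was added for 30 min; fluorescence was read at 490/535 nm (monomers) and 540/590 nm (aggregates).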

[15] = qHTS assay to test for compound auto fluorescence at 535 nm (green) in HEK293 cells (AID 720680)
[16] = qHTS assay to test for compound auto fluorescence at 535 nm (green) in HEK293 cell free culture (AID 720682)
Procedure, shortened: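 Green-label autofluorescence (485 nm excitation, 535 nm emission) measured on compound added to cell-free culture medium (DMEM, 10% FBS). Output is expressed relative to fluorescein.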

[17] = qHTS assay to test for compound auto fluorescence at 460 nm (blue) in HepG2 cell free culture (AID 720685)
Procedure, shortened: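 Cell-free plates of MEM plus 10% FBS received 23 nL compound or DMSO vehicle; blue-channel (405/460 nm) intensity scored against triamterene as reference fluorophore.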

[18] = target: Glucocorticoid receptor (Homo sapiens) (UniProt P04150); assay: qHTS assay to identify small molecule antagonists of the glucocorticoid receptor (GR) signaling pathway (AID 720692; active = well fitted inhibition curve with a large enough effect in the signal ratio in the repeat runs, not every such curve was filed as active; the % refers to the signal ratio)
Procedure, shortened: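 Antagonism was scored as loss of dexamethasone-driven (5 nM final) reporter signal in HeLa cells bearing a glucocorticoid response element–beta-lactamase construct, after 18 h compound exposure at 37 C and 2 h FRET substrate loading.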

[19] = target: Glucocorticoid receptor (Homo sapiens) (UniProt P04150); assay: qHTS assay to identify small molecule agonists of the glucocorticoid receptor (GR) signaling pathway (AID 720691; active = well fitted activation curve with a large enough effect in the signal ratio in the repeat runs, not every such curve was filed as active; the % refers to the signal ratio); conditions: GR-bla HeLa, beta-lactamase reporter ratio, 18 h; activation: at 62.4 µM (top of the series) unless noted
Procedure, shortened: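 Steps: seed GR-bla HeLa cells, incubate 4 h at 37 C/5% CO2; pin-transfer DMSO-dissolved compounds; incubate 18 h at 37 C; add LiveBLAzer B/G FRET substrate; after 2 h at room temperature, measure fluorescence.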
% is scaled to controls: 0 for no effect and ±100 for the full control effect.

Sequence of Glucocorticoid receptor (Homo sapiens) (P04150 whole entry, looked up): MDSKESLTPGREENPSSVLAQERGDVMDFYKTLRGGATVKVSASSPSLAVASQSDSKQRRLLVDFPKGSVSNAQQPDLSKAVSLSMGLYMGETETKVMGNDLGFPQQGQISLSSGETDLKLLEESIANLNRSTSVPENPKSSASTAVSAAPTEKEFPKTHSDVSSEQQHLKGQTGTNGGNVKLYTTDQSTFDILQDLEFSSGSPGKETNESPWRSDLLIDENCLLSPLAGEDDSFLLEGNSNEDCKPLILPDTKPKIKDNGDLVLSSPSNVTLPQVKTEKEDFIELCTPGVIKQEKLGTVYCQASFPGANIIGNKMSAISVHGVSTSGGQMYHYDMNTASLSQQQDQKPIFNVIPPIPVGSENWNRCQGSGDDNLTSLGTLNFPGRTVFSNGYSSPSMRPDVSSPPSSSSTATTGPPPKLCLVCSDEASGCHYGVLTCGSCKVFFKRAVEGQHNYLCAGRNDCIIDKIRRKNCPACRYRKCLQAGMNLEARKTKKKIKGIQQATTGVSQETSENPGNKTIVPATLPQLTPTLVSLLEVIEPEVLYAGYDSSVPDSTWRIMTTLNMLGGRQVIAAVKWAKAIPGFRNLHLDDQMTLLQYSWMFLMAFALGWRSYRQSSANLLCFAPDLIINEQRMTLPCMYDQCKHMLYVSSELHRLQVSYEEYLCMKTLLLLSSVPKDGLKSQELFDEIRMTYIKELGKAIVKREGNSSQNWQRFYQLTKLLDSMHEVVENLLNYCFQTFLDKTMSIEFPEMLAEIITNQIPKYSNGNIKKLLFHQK

CCCCCCCCCCO[C@@H]1O[C@H](CO)[C@@H](O)[C@H](O)[C@H]1O
inactive: Potency [1] | Potency [2] | Potency [3] | Potency [4] | outcome [5] | Potency [6] | outcome [7] | Potency [8] | Potency [9] | Potency [10] | outcome [11]

NC(N)=NCCC[C@H](N)C(=O)O
inactive: Potency [12] | Potency [2] | Potency [13] | Potency [14] | Potency [3] | Potency [4] | Potency [6] | outcome [15] | outcome [7] | outcome [16] | Potency [8] | Potency [9] | outcome [17] | outcome [11] | Potency [18]

COc1cc(Cl)ccc1Oc1ccc(Cl)cc1Cl
inactive: Potency [1] | Potency [2] | Potency [3] | Potency [4] | outcome [5] | Potency [6] | outcome [15] | outcome [7] | outcome [16] | Potency [8] | Potency [9] | outcome [11]
active: Potency [14] 23.6 µM

CN(C)c1ccc(/C=C/c2ccc([N+](=O)[O-])cc2)cc1
inactive: activity change, negative = cytotoxicity [12] -6.1% [at 8.08 µM] | activity, negative = cytotoxicity [2] 49.6% [at 8.08 µM] | fluorescence, relative to Rose Bengal [3] 0% [at 3.72 µM] | fluorescence, % of fluorescein control [4] -0.0437% [at 3.72 µM] | fluorescence, % of fluorescent control [6] 0.111% [at 3.72 µM] | fluorescence, % of fluorescent control [7] -0.202% [at 3.72 µM] | activity change [16] -0.151% [at 3.72 µM] | fluorescence, % of fluorescent control [8] -0.187% [at 3.72 µM] | fluorescence, % of Rose Bengal [9] -0.037% [at 3.72 µM] | fluorescence, % of fluorescent control [17] -0.0827% [at 3.72 µM] | fluorescence, % of fluorescein control [10] -0.0291% [at 3.72 µM] | fluorescence, % of fluorescent control [11] -0.0831% [at 3.72 µM]

CNCCCCOc1ccccc1Cc1ccccc1
inactive: Potency [1] | Potency [2] | Potency [3] | Potency [4] | outcome [5] | Potency [6] | outcome [15] | outcome [7] | outcome [16] | Potency [8] | Potency [9] | Potency [10] | outcome [11] | Potency [19]

CC(C)C[C@H]1C(=O)N2CCC[C@H]2[C@]2(O)O[C@](NC(=O)[C@@H]3C=C4c5cccc6[nH]c(Br)c(c56)C[C@H]4N(C)C3)(C(C)C)C(=O)N12
inactive: Potency [1] | Potency [13] | Potency [4] | outcome [5] | Potency [6] | outcome [15] | outcome [7] | outcome [16] | Potency [8] | Potency [9] | outcome [17] | Potency [10] | outcome [11] | Potency [19]

Cc1[nH]c(C)c(Cl)c(=O)c1Cl
inactive: Potency [1] | Potency [2] | Potency [3] | Potency [4] | outcome [5] | Potency [6] | outcome [7] | outcome [16] | Potency [8] | Potency [9] | outcome [17] | Potency [10] | outcome [11] | Potency [19] | Potency [18]
